According to PubChem BioAssay AID2221 (Broad Institute, 2009):
In all, about 290,000 compounds went through this assay and about 2,200 (0.76%) were called active. Only a selection was taken, and actives are over-represented in it overall. A number with no mark means an inactive call. Rule as the data show it: active = inhibition above about 30%; inconclusive = no clear call, values can overlap the other calls; inactive = below that.

What follows are molecules tested against Protein RecA (Mycobacterium tuberculosis (strain ATCC 25618 / H37Rv)) (UniProt P9WHJ3) (assay: Mtb RecA intein splicing inhibitors, primary screen, biochemical, fluorescence, HTS (AID 2221;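 also: 0% = vehicle wells and 100% = reference inhibitor control wells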)). Details: cell-free RecA intein splicing, hits give high values, concentration not given here.
Sequence of Protein RecA (Mycobacterium tuberculosis (strain ATCC 25618 / H37Rv)) (P9WHJ3 whole entry, looked up): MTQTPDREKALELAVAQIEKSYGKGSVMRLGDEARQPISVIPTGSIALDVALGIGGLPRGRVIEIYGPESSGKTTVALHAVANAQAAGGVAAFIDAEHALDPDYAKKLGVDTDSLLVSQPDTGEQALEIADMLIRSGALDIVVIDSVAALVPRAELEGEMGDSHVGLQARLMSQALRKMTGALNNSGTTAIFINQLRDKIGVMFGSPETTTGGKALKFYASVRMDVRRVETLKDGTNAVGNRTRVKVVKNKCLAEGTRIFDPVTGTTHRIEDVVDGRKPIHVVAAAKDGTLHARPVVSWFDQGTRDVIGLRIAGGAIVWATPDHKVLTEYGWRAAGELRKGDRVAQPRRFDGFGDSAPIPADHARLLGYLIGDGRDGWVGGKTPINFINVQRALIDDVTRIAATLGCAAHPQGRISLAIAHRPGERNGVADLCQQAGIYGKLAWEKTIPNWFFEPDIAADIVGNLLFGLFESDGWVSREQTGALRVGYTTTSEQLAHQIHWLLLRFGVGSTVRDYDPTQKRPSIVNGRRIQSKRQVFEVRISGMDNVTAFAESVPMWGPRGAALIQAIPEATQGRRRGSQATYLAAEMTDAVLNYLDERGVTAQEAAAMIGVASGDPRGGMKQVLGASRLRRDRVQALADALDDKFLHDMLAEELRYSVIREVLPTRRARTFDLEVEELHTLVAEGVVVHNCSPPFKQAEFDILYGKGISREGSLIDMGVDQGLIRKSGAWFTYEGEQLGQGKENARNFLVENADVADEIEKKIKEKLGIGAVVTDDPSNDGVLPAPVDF

SMILES | inhibition
CC1(C)CC(=O)c2cnc3nc4ccccc4n3c2C1 | -0.669%
O=C(NCCCn1ccnc1)c1cc(Br)c(Br)s1 | -6.96%
CCC(c1nnnn1Cc1ccco1)N(Cc1cc2cc(OC)ccc2[nH]c1=O)C1CCCCC1 (centres undefined) | 30.6% (active)
O=C(c1ccc(Cl)cc1)c1cnc(Nc2ccccc2)s1 | -1.16%
CN(c1ccccc1)c1ccc([N+](=O)[O-])c2nonc12 | 63.5% (active)
CN(C)S(=O)(=O)c1ccc(C(=O)NCCN=C2NS(=O)(=O)c3ccccc32)cc1 | -1.53%
CCCc1[nH]nc2c1C(c1ccc(OC(=O)c3ccco3)cc1)C(C#N)=C(N)O2 (centres undefined) | 81.6% (active)
CC(C)C(C)NC(=O)COc1nc2ccccc2nc1N(C)C1CCCCC1 (centres undefined) | -2.05%
O=C(CCCN1C(=O)/C(=C/c2ccccc2)SC1=S)Nc1ccc(O)cc1 | 45.1% (active)
O=S(=O)(c1ccc(-c2ccno2)s1)N1CCCCC1 | 0.0995%
Cc1nn(-c2ccccc2)c(C)c1NC(=O)COC(=O)c1cc(Cl)ccc1O | 0.496%
CCOC(=O)Nc1sc(C(=O)N(C)C)c(C)c1C(=O)OCC | 1.54%
Oc1ccc(/C=N/Nc2nc(-c3ccccc3F)nc3ccccc23)c(O)c1 | 10.7%
CCOc1ccc(C(CC(=O)O)NC(=O)Cc2ccccc2)cc1OC (centres undefined) | -1.09%
COCCNC(=O)COc1ccc(N(C)S(=O)(=O)c2ccc3ccccc3c2)cc1 | 2.67%
COc1ccc(N2CCN(C(C)=C3C(=O)c4ccccc4C3=O)CC2)cc1 | -1.11%
COc1ccc(/C=C2/C(=O)N(c3ccccc3)N=C2C)c(OC)c1 | 70% (active)
COc1ccc(NC(=O)CCCNC(=O)Cn2cnc3sc4c(c3c2=O)CCCC4)cc1OC | 1.78%
COc1ccc2c(c1O)-c1cccc3c1[C@@H](C2)N(C)CC3 | -6.28%
CCCNC(=O)OC[C@H]1O[C@H](CCO/N=C/[C@@H](NS(=O)(=O)c2ccc(C)cc2)[C@H](C)/C=C/CC(=O)OC)C=C[C@@H]1Oc1ccc(OC)cc1 | 4.43%
Cc1onc(-c2c(Cl)cccc2Cl)c1C(=O)NNC(=O)c1c(-c2c(Cl)cccc2Cl)noc1C | 0.133%
Cc1noc(C)c1C(=O)N1CCOCC1 | 1.19%
N#Cc1c(N)n(CCOC(=O)c2ccc(Cl)cc2)c2nc3ccccc3nc12 | 51.9% (active)

SMILES | inhibition
CCN=c1sc(C(=O)Nc2ccccc2)c(C)n1CC | -1.39%
N#CCc1c(C#N)c(N)nc(N2CCCC2)c1C#N | 0.638%
CCOc1c(Br)cc(/C=C2\C(=O)N(CCC#N)N=C2C)cc1OC | 89.5% (active)
CCN1CCN(c2ccc(NC(=O)c3cnccn3)cc2)CC1 | -0.413%
Cc1nnc(NC(=O)C(c2ccccc2)c2ccccc2)s1 | 1.12%
COc1cccc(CCNC(=O)c2cccc(NC(=O)C3=C(C)OCCS3)c2)c1 | -0.654%
O=C(CCc1nnc(CCCCc2ccccc2)o1)NC(c1cccnc1)C(F)(F)F (centres undefined) | -3.54%
CC(=O)N1CCN(C(=O)C2(NC(=O)Nc3ccc(C)cc3)CCCCC2)CC1 | -0.697%
CN(C)c1ccc(NC(=O)c2ccncc2)c2ccccc12 | 32.8% (active)
COC(=O)c1sc(-c2ccc(C(C)(C)C)cc2)cc1NC(=O)/C=C/C(=O)O | 88.1% (active)
CC(CCn1cccn1)NC(=O)CCc1nnc(CCc2ccccc2)o1 (centres undefined) | 36.9% (active)
Cc1oc2cc(Br)c(O)c(Br)c2c1C(=O)c1ccccc1 | 12.7%
CC1=NNC(=O)C1CCC(=O)N/N=C\c1ccc(Cl)c(Cl)c1 (centres undefined) | 0.906%
CCC(C)[C@H](NC(=O)N1CCn2c1nc1ccccc12)C(=O)NCc1ccc(OC)cc1 (some centres undefined) | 2.07%
CCOC(=O)CN1C(=O)C(=O)c2cc(C)ccc21 | 1.57%
CCN1CCN(C(c2cccnc2)c2cc(Cl)c3cccnc3c2O)CC1 (centres undefined) | 70% (active)
CN(C)c1ccc(C=C2C(=O)OC3(CCCC3)OC2=O)cc1 | -3.67%
Cc1nc2ccccn2c(=O)c1NC(=O)c1cccs1 | -0.75%
N#Cc1c(-c2ccccc2)cc(-c2ccccc2)nc1SCC(=O)O | 0.292%
Cc1cc(C)cc(NC(=O)C2CCN(c3nc(C)cc(C)n3)CC2)c1 | -1.54%
CCOC(=O)c1c(NC(=O)CCl)sc(C(=O)N(CC)CC)c1C | 46.7% (active)
Cc1ccsc1/C=N/Nc1ccc(Cl)nn1 | 0.218%
C=CCn1c(SCC(=O)NCC2CCCO2)nc2sc(C)c(C)c2c1=O (centres undefined) | 0.158%

SMILES | inhibition
COc1ccccc1N1CCN(S(=O)(=O)c2ccc(Cl)cc2)CC1 | 13.3%
CCN(CC)c1ccc2cc(C(N)=O)/c(=N\NC(=O)c3ccncc3)oc2c1 | -24.7%
COc1cccc(NC(=O)CN(C)C(=O)c2ccccc2CCc2ccccc2)c1 | 5.79%
CC(CNc1ccc([N+](=O)[O-])c2cccnc12)Nc1c([N+](=O)[O-])cc(C(F)(F)F)cc1[N+](=O)[O-] (centres undefined) | 1.36%
COc1ccccc1/C=N\Nc1cc(C)nc(-n2nc(C)cc2C)n1 | 0.767%
COc1cc(CC(=O)N/N=C/c2ccccc2)c([N+](=O)[O-])cc1OC | -1.27%
CCc1ccc(C2C(C#N)=C(N)Oc3n[nH]c(CC(=O)OC)c32)cc1 (centres undefined) | 63.8% (active)
Cc1nc(-c2ccccc2)sc1C1(C)CC(c2cccnc2)=NO1 (centres undefined) | 1.29%
COc1cccc(OCCCN2CCCCCC2)c1 | -1.65%
Cc1ccc(CS(=O)(=O)c2ncc(Cl)c(C(=O)Nc3nnc(C)s3)n2)cc1 | 61% (active)
Cc1oc2c(c1C(=O)N1CCOCC1)C(=O)c1ccccc1C2=O | 86% (active)
COc1ccc(-c2[nH]nc3c2C(c2ccncc2)C(C#N)=C(N)O3)cc1 (centres undefined) | 69.7% (active)
CNC(=O)COC(=O)c1cc(-c2ccc(OC)cc2)nc2ccccc12 | -2.37%
CN(C)S(=O)(=O)c1ccc2oc(SCC(=O)Nc3ccccc3F)nc2c1 | -2.69%
O=C(CN1CCN(C(=S)NC2CCCC2)CC1)Nc1ccc(Oc2ccccc2)cc1 | 5.42%
O=C(NC1CCc2ccccc21)C12CN(Cc3ccccc3)CC1C(c1cccc([N+](=O)[O-])c1)=NO2 (centres undefined) | 8.13%
CCOC(=O)c1ccccc1C(=O)N1CCOCCOCCOCC1 | 0.452%
O=S(N1CCCCCC1)C12CC3CC(CC(C3)C1)C2 (centres undefined) | -0.132%
Cc1cc(Nc2cccc(C)c2C)n2ncnc2n1 | 0.489%
C[C@]12C=CC(=O)C=C1CC[C@@H]1[C@@H]2C(=O)C[C@@]2(C)[C@H]1CC[C@]2(O)C(=O)CO | 1.39%
O=C(c1ccc[nH]c1=S)N1CCN(S(=O)(=O)c2ccc(Br)cc2Cl)CC1 | -3.23%
Nc1[nH]c(=S)nc2nc(-c3ccccc3)c(-c3ccccc3)nc12 | -3.24%
CCOc1ccc(N2CC(C(=O)N/N=C/c3sccc3C)CC2=O)cc1 (centres undefined) | -0.809%

SMILES | inhibition
Cc1cccc(OCC(=O)NCCNC(=O)c2cccnc2)c1 | 4.34%
Cc1ccc(SCC2=NNC(=O)C2)cc1 | 87.8% (active)
COc1cc(/C=C2/C(=O)NN(c3cccc(Cl)c3)C2=O)cc(Br)c1O | 9.85%
Cc1ccc(S(=O)(=O)NC2(C(F)(F)F)NC(=O)N(CCc3ccccc3)C2=O)cc1 (centres undefined) | -2.6%
COc1ccc(/C=C2/C(=O)OCc3cc(OC)c(OC)cc32)c(OC)c1 | -0.742%
O=C(c1[nH]ncc1-c1ccc(Cl)cc1)C1CO1 (centres undefined) | 33% (active)
Cc1ccc([N+](=O)[O-])c(OCCCNCC(C)O)c1 (centres undefined) | -0.0235%
O=C(OCC(=O)N(CCc1ccccc1)Cc1ccccc1)c1ccccc1[N+](=O)[O-] | 18.8%
CC(C)[C@H](NC(=O)OCc1ccccc1)C(=O)OCc1ccccc1 | 7.54%
COCC(C)OC(=O)c1c(N)n(CCCN2CCOCC2)c2nc3ccccc3nc12 (centres undefined) | -97.2%
CCOc1ccc(NC(=O)c2nc(SCC)ncc2Cl)cc1 | -3.31%
COC(=O)c1sc(SC)c(S(=O)(=O)C(C)C)c1N/N=C(\C#N)S(=O)(=O)c1ccccn1 | 3.07%
COc1ccc2c(c1)C(=C(C#N)C#N)C(=O)N2CCc1ccccc1 | 61.5% (active)
CCOC(=O)c1nc(Nc2ccc(C(=O)OC)cc2)c2ccccc2n1 | -6.39%
Cn1c2ccccc2n2c(=O)c(=O)n(CC(=O)c3ccc(F)cc3)nc12 | -7.28%
O=C(CN1CCCC1)Nc1sc2c(c1C(=O)Nc1ccccc1)CCCC2 | -1.42%
COc1ccc(C2CC(c3cccs3)Nc3nnnn32)cc1 (centres undefined) | 2.29%
O=C(C(Cc1ccccc1)n1cccc1)N1CCN(C2CCCCC2)CC1 (centres undefined) | 1.21%
O=C(Nc1ccccc1Cl)Nc1cccc2cccnc12 | 6.8%
Cc1nn(C)c(C)c1NS(=O)(=O)c1ccc(OC(F)(F)F)cc1 | 0.692%
